The full list was thinned out, with hits kept by preference.
RMI FANCM FP = disruptors of RMI1/RMI2 association with MM2 peptide – biochemical, fluorescence polarization, human, primary screen. RMI core complex (RMI1/RMI2) binding to FANCM MM2 peptide, human. RMI core complex with F-MM2 peptide; hits give low values. FP signal (polarization) at 33 µM. 70,000 compounds, 0.58% hits. AID 1159607, 2016; in the data active means FP signal below about 40
* marks the source's active call; other numbers are inactive results; ! = a repeat was not active.

SMILES	RMI FANCM FP
c1cc(CN2CCNCC2)ccn1	66
O=C(CNC(=O)c1ccccc1Br)Nc1ccc(Br)cc1C(=O)c1ccccc1	59
O=C(Nc1ccc(Br)cc1C(=O)c1ccccc1Cl)c1ccc([N+](=O)[O-])s1	63
CN(C)C(=O)O/N=C(/N)c1ccc(C2SCCS2)cc1	64
Cn1nccc1C(=O)Nc1ccc(Cl)cc1C(=O)c1ccccc1Cl	75
COc1cc2c(cc1OC)[C@@H]1C(=O)c3ccc4c(c3O[C@@H]1CO2)CC(C(C)C)O4 (stereo not given in full)	55
Cc1nc(SCc2ccccc2)[nH]c(=O)c1CC(=O)N1CCN(Cc2ccccc2)CC1	62
COc1cc([N+](=O)[O-])ccc1NC(=O)c1cccn(Cc2c(F)cccc2Cl)c1=O	54
COc1cc2c(cc1OC)[C@@H]1C(=O)c3ccc(OC)c(CC=C(C)C)c3O[C@@H]1CO2	29*
CC(C)(C)NCC(O)c1cc(Cl)c(N)c(Cl)c1 (stereo not given)	4*!
COc1ccccc1OCC(=O)N1CCN(Cc2nc(-c3ccc(F)cc3)cs2)CC1	62
C[C@@H]1C(=O)O[C@H]2[C@H]1CC[C@@]1(C)C=CC(=O)[C@@]3(C)O[C@@]213	31*!
O=C1NC(=O)C(=Cc2ccc(Cl)o2)C(=O)N1	65
Cc1[nH]c2ccc(O)cc2c1CCN	49
O=C(/C=C/c1ccccc1)Nc1ccc(Br)cc1C(=O)c1ccccc1Cl	55
CCN1CCN(c2cc(=O)n(C)c(=O)[nH]2)CC1	57
Cc1ccc(S(=O)(=O)CC(=O)Nc2ccc(Cl)cc2C(=O)c2ccccc2)cc1	56
COc1cc(=O)n(-c2ccc(F)cc2)nc1C(=O)N1CCC2(CC1)OCCO2	53
CC(=O)O[C@H]1CC[C@@]2(C)C(=CC[C@@H]3[C@@H]2CC[C@]2(C)C(=O)CC[C@@H]32)C1	9*
CC1(C)CSC(Nc2ccc(F)cc2)=N1	55
CCN(CC)C(=O)N[C@H]1C=C2c3cccc4[nH]cc(c34)C[C@H]2N(C)C1	20*
CNC(=S)NNC(=O)C1C2CCN(CC2)C1SCc1ccc(Cl)cc1 (stereo not given)	56
CC(=O)O[C@@H]1CC[C@]2(C)C3CC[C@]4(C)C(=O)CCC4C3CC[C@H]2C1 (stereo not given in full)	64
CN(C)c1ccc(C=C(C#N)C#N)c(F)c1C#N	64
CC[C@@H](CO)NC(=O)[C@@H]1C=C2c3cccc4[nH]cc(c34)C[C@H]2N(C)C1	4*!
COC(=O)NC(=C(Cl)Cl)[P+](c1ccccc1)(c1ccccc1)c1ccccc1	79
O=C1c2ccccc2C(=O)c2cc(C[P+](c3ccccc3)(c3ccccc3)c3ccccc3)ccc21	69
C[C@]12CC3SC3C[C@@H]1CC[C@@H]1[C@@H]2CC[C@]2(C)[C@@H](O)CC[C@@H]12 (stereo not given in full)	63
CC1CN(C(=O)COc2ccccc2OC(=O)N(C)C)CC(C)O1 (stereo not given)	55
O=[N+]([O-])c1ccc2c(c1)CNCC2	70

Assay outcomes from PubChem BioAssay.
